Pf growth 96h – Primary qHTS for delayed death inhibitors of the malarial parasite plastid, 96 hour incubation | P. falciparum luciferase reporter growth, 96 h | Potency, µM (titrated, usually from 28.7 µM), inactives show at the highest dose activity change, negative = inhibition, hits mostly inhibitors | 6.9% of 320,000 active; also: potency is read from the fitted curve at half-maximal effect; % is scaled to controls: 0 for no effect and ±100 for the full control effect
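Erythrocytes infected with luciferase-expressing P. falciparum were dispensed at 2% hematocrit and 0.05% parasitemia (final), then incubated with compounds 96 hours at 37 C in 5% CO2. Luminescence after detection reagent addition reported growth.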
Cycloheximide cs – Cycloheximide Counterscreen for Small Molecule Inhibitors of Shiga Toxin. cell reporter, cycloheximide protein synthesis inhibition counterscreen. AID 2314, 2010. max response, %. 12% of 300,000 active; in the data active = max response mostly above about 13%, no sharp cut-off; inactive = mostly below about 14%; also: read at 38.3 µM for the half of the compounds with a filed dose; 0% is about no effect
AMA1-RON2 inh – qHTS for Inhibitors of AMA1-RON; Towards Development of Antimalarial Drug Lead: Primary Screen | Plasmodium falciparum AMA1 (3D7) - RON2 peptide interaction | AlphaScreen AMA1-biotinylated RON2 peptide binding | Potency, µM (doses to about 58.2 µM), for inactives: top-dose activity change, negative = inhibition, actives largely listed as inhibitors | 0.2% of 360,000 active;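 also: potency is read from the fitted curve at half-maximal effect; 0% = vehicle wells and -100% = peptide control; nearly all actives have a fitted effect of over 45% in size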
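AMA1 (3D7) with his tag at 25 nM final met compounds first, then biotinylated RON2 peptide at 25 nM; detection used donor plus acceptor beads, 10 µg/mL apiece, read by AlphaScreen after 30 min at room temperature.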
Pf growth 48h – Primary qHTS for delayed death inhibitors of the malarial parasite plastid, 48 hour incubation. 5.9% of 310,000 active. P. falciparum luciferase growth in erythrocytes, 48 h. Potency, µM (titrated, usually from 28.7 µM), inactives show at the top dose activity change, negative = inhibition, usual class: inhibitors; also: potency is read from the fitted curve at half-maximal effect; % is scaled to controls: 0 for no effect and ±100 for the full control effect
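Luminescence readout; reporter = integrated firefly luciferase in P. falciparum. RBC culture at 2% hematocrit, 0.1% parasitemia final, 37 C/5% CO2; decreased signal taken as growth inhibition.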
Shiga toxin inh – A qHTS for Small Molecule Inhibitors of Shiga Toxin. Vero cells, Shiga toxin protein synthesis inhibition reporter. inhibition, % at 38.7 µM. 9.2% of 290,000 active. AID 2315, 2010; in the data active = inhibition mostly above about 28%, no sharp cut-off; inactive = mostly below about 43%; also: 0% is about no effect
HCV inhibitor – qHTS Assay for Inhibitors of Hepatitis C Virus (HCV) | Huh7.5.1 HCVcc-Cre infection, luciferase reporter, 44 h | Potency, µM (series often up to 41.8 µM), for inactives: at the highest dose activity change, negative = inhibition, actives largely listed as inhibitors | 3.4% of 340,000 active; also: potency is read from the fitted curve at half-maximal effect; % is scaled to controls: 0 for no effect and ±100 for the full control effect
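Compounds are dispensed onto cells plated 4 h earlier at 1,000 per well, with HCVcc-Cre virus (about 0.5 moi) added next. Following 44 h of culture, luminescent signal is measured for 15 sec after 15 min with substrate at room temperature.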
Numbers without * were called inactive; i = inactive; ? = inconclusive; · = not tested or not shown; + = active, no number; [ ] = another dose, or the depositor's remark. A selection: hits, their analogues and other compounds. The true share with any hit is near 21%. Unless noted, calls follow the shape of the dose curve; as a rule, active = well fitted curve in the direction sought with a large enough effect; inconclusive = small, poorly fitted or top-dose-only effect, or another doubt; inactive = no such curve, though single readings can be large; an effect the other way counts as inactive or inconclusive.

SMILES	Pf growth 96h	Cycloheximide cs	AMA1-RON2 inh	Pf growth 48h	Shiga toxin inh	HCV inhibitor
CCOc1ccc(C(c2c(NC(=O)c3ccccc3)sc(C)c2C)N2CCN(C)CC2)cc1 (configuration not stated)	11.7µM*	16.1	-3.1%	?	31.2*	-18.9%
COc1cc2c(cc1OC)C(c1ccccc1)N(C(=O)c1ccco1)CC2 (configuration not stated)	122.5%	11.3	-12.4%	·	37.8	0.7%
Cc1cc(C(=O)COC(=O)c2ccc[nH]c2=O)c(C)n1-c1ccc(Br)cc1	-26.7%	48.1*	-3.0%	-13.6%	27.4*	-2.3%
Cc1ccc(S(=O)(=O)N2CCCCC2)cc1NC(=O)COC(=O)c1ccccc1F	-8.0%	-1.4	18.2%	-17.0%	10.2	-19.2%
Cn1c2ccccc2c(=O)c2ccc(C#CC3(O)CCCCC3)cc21	-61.3%	34.9*	44.9%	-37.2%	41.2*	10µM*
Cc1cc(C)c2nc(SC(C)C#N)cc(C)c2c1 (configuration not stated)	16.2%	0.5	10.2%	·	-4.0	10µM*
O=S1(=O)C[C@H](N2CCN(CC3CC3)CC2)[C@@H](COCc2ccccc2)N1	·	·	21.7%	·	·	·
CSCC[C@H](NC(=O)[C@H](CC(C)C)NC(=O)CNC(=O)[C@@H]1CCCN1C(=O)[C@H](Cc1ccccc1)NC(=O)[C@H](Cc1ccccc1)NC(=O)[C@H](CC(=O)O)NC(=O)[C@H](Cc1cnc[nH]1)NC(=O)[C@H](CCSC)NC(=O)[C@@H](N)CC(=O)O)C(N)=O	·	-4.1	·	·	-5.6	·
COc1ccc(C2C(C(=O)Nc3ccccc3)=C(C)Nc3nc(CCCO)nn32)cc1 (configuration not stated)	13.1µM*	-3.8	-3.6%	-33.1%	-14.3	21.2%
Cc1ccc(C)c(Cn2c3ccccc3c3cnn(CC(=O)NCCN4CCOCC4)c(=O)c32)c1	9.28µM*	-5.2	-0.5%	?	3.0	-27.6%
O=C(N/N=C/c1ccccc1)c1c(O)c2ccccc2[nH]c1=O	i	11.8	61.8%	98.2%	-0.5	?
C=CCn1c(Cc2nc3ccc(Cl)cc3[nH]2)n[nH]c1=S	·	3.6	23.0%	7.1%	-10.0	1.1%
Cc1ccc(OCC(=O)NNC(=O)c2cc3ccccc3o2)cc1	?	10.5	-7.5%	-11.5%	12.8	5.3%
O=C(Nc1ccc(Cl)cc1)Nc1ccc2c(c1)N1CCN=C1S2	2.08µM*	9.1	?	0.738µM*	-3.0	10µM*
CCCCC1CCC(C(=O)Nc2ccccc2N2CCOCC2)CC1 (configuration not stated)	?	·	2.4%	14.7µM*	·	?
COc1ccc(-c2csc(NC(=O)c3cccs3)c2C(=O)O)cc1OC	-4.0%	28.3	-4.7%	?	28.4*	5.7%
Cc1ccc(NC(=O)COCC(=O)Nc2ccc(F)cc2)cc1	-9.3%	1.2	48.8%	5.4%	-2.2	16.1%
N#C/C(=C/c1ccccc1)C(=O)NCc1ccccc1	3.1%	9.6	-13.2%	8.0%	-1.6	2.2%
COCCNC(=O)/C(C#N)=C/c1ccc(SC)cc1	-2.1%	30.4*	18.3%	-6.8%	64.6*	-6.3%
Cc1ccc2[nH]c(-c3ccccc3)cc(=O)c2c1	?	30.0*	-0.8%	?	49.2	6.3%
O=C(CNC(=O)c1ccccc1F)NCCOc1ccccc1Cl	-7.2%	15.4*	-8.7%	20.4%	+	2.3%
Cc1nc(N2CCN(C(=O)c3cccs3)CC2)c2c3c(sc2n1)CCCC3	22.5%	-3.9	-3.7%	?	-1.3	11.2µM*
COc1cc(C(=O)c2c(C)c(CCC#N)n3ccccc23)cc(OC)c1OC	-18.7%	8.0	-0.1%	9.28µM*	-13.7	-2.2%
COC(=O)N/N=C/c1cn(CCOc2ccccc2)c2ccccc12	0.8%	45.6*	?	0.6%	78.2*	-21.7%
CCC(=O)NC(=S)Nc1ccc(S(=O)(=O)N2CCN(C)CC2)cc1	14.6%	-3.4	8.3%	4.9%	14.3	17.0%
O=C(NCCc1ccc([N+](=O)[O-])cc1)c1ccccc1	?	28.5*	-10.9%	?	61.1*	-7.9%
COc1ccc(N/N=C/c2c(O)n(-c3ccc(C)c(C)c3)c(=O)[nH]c2=O)cc1	-13.2%	-2.3	3.7%[2.32 µM]	4.6%	16.3	5.3%

Bioassay records from PubChem.
